Activity calls are given as the source filed them. How the source made its calls: active means hit-call score of the fitted dose curve at least 0.9, where 1 is the maximum; inactive means score below 0.9.

Read-out in assay [1]: Transforming growth factor beta 1 (TGFb1), TGFB1 (gene 7040)
Briefly: BSK_KF3CT_TGFb1: BioMAP Diversity Plus: KF3CT Assay for Transforming growth factor beta 1 (TGFb1) Biomarker Activity (AID 2283072). The settings on record: primary human keratinocytes with fibroblasts; actives raise or lower the signal. In short, it runs like this:
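Human keratinocyte plus foreskin fibroblast primary co-culture, dosed with chemical for 24 h. TGF-b1 quantified by ELISA. Activity fitted bidirectionally against DMSO negative control as baseline.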

Read-out in assay [2]: C-C motif chemokine 2 (Homo sapiens) (UniProt P13500)
The assay can be described thus: BSK_KF3CT_MCP1: BioMAP Diversity Plus: KF3CT Assay for Monocyte Chemoattractant Protein 1 (MCP1/CCL2) Biomarker Activity (AID 2283073). The settings on record: primary human keratinocytes with fibroblasts; actives raise or lower the signal. In short, it runs like this: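 Biomarker MCP-1 is measured by ELISA in primary human keratinocytes co-cultured with foreskin fibroblasts, 24 h after chemical treatment; DMSO serves as the negative control and activity baseline.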

Read-out in assay [3]: Matrix Metallopeptidase 9 (MMP9), MMP9 (gene 4318)
Briefly: BSK_KF3CT_MMP9: BioMAP Diversity Plus: KF3CT Assay for Matrix Metallopeptidase 9 (MMP9) Biomarker Activity (AID 2283074). To be noted: primary human keratinocytes with fibroblasts; actives raise or lower the signal. Summed up:
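Human keratinocyte and foreskin fibroblast co-culture exposed to chemicals for 24 h; MMP9 biomarker measured by ELISA, bidirectional fitting relative to DMSO; cytotoxicity tracked by SRB total protein staining in parallel cultures.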

Read-out in assay [4]: urokinase plasminogen activator (uPA), PLAU (gene 5328)
Briefly: BSK_KF3CT_uPA: BioMAP Diversity Plus: KF3CT Assay for urokinase plasminogen activator (uPA) Biomarker Activity (AID 2283075). To be noted: primary human keratinocytes with fibroblasts; actives raise or lower the signal. Summed up: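 Primary human keratinocyte/foreskin fibroblast co-culture exposed to chemical; uPA measured by ELISA at 24 h. Bidirectional fit versus DMSO, with parallel SRB total-protein staining for cytotoxicity.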

Read-out in assay [5]: CD40, CD40 (gene 958)
Briefly: BSK_LPS_CD40: BioMAP Diversity Plus: LPS Assay for CD40 Biomarker Activity (AID 2283076). To be noted: primary human HUVEC with PBMC; actives raise or lower the signal. Summed up:
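Using a multiplexed primary human co-culture (umbilical vein endothelium plus PBMC), CD40 was read by ELISA 24 h after dosing, with cytotoxicity tracked by sulforhodamine B staining of parallel cultures and activity fitted bidirectionally versus DMSO.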

Read-out in assay [6]: E-selectin (Homo sapiens) (UniProt P16581)
The assay can be described thus: BSK_LPS_Eselectin: BioMAP Diversity Plus: LPS Assay for Eselectin Biomarker Activity (AID 2283077). The settings on record: primary human HUVEC with PBMC; actives raise or lower the signal. In short, it runs like this: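 Dose chemical onto LPS-driven HUVEC/PBMC co-culture; after 24 h, run ELISA for E-selectin; fit up- and down-going responses relative to DMSO control.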

Read-out in assay [7]: Interleukin-8 (IL8), CXCL8 (gene 3576)
Briefly: BSK_LPS_IL8: BioMAP Diversity Plus: LPS Assay for Interleukin-8 (IL8) Biomarker Activity (AID 2283078). To be noted: primary human HUVEC with PBMC; actives raise or lower the signal. In short, it runs like this: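 In this LPS system, chemical-treated human umbilical vein endothelium/PBMC co-cultures were harvested at 24 h for IL-8 ELISA.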

Assay [8] can be described thus: BSK_LPS_SRB: Viability Assessment in the BioMAP Diversity Plus: LPS Assay (AID 2283079).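 Further: total protein by sulforhodamine B absorbance as a cytotoxicity measure; measured one day after compound addition; fitted in both directions against DMSO so loss or gain of signal counts.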 The settings on record: primary human HUVEC with PBMC. In short, it runs like this:
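Cytotoxicity endpoint in human endothelial–PBMC co-culture: 24 h exposure, then SRB (0.1%) staining, 560 nm read.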

Read-out in assay [9]: Interleukin-1 alpha (IL1a), IL1A (gene 3552)
The assay can be described thus: BSK_LPS_IL1a: BioMAP Diversity Plus: LPS Assay for Interleukin-1 alpha (IL1a) Biomarker Activity (AID 2283080). To be noted: primary human HUVEC with PBMC; actives raise or lower the signal. In short, it runs like this: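 Primary human HUVEC and PBMC co-culture stimulated with LPS is dosed and harvested at 24 h. Both increases and decreases in ELISA-measured IL-1a are scored relative to DMSO.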

Assay [10] is described as follows: BSK_LPS_PGE2: BioMAP Diversity Plus: LPS Assay for Prostaglandin E2 (PGE2) Biomarker Activity (AID 2283082). The settings on record: primary human HUVEC with PBMC; actives raise or lower the signal. In short, it runs like this: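 HUVEC plus PBMC co-culture stimulated with LPS; secreted PGE2 quantified by ELISA 24 h after chemical dosing. Activity fitted bidirectionally against DMSO as negative control and baseline; parallel SRB total-protein staining served as cytotoxicity check.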

Read-out in assay [11]: Tissue Factor, F3 (gene 2152)
Briefly: BSK_LPS_TissueFactor: BioMAP Diversity Plus: LPS Assay for Tissue Factor Biomarker Activity (AID 2283084). The settings on record: primary human HUVEC with PBMC; actives raise or lower the signal. In short, it runs like this:
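Read-out: CD142 ELISA, 24 h. System: LPS-driven human endothelial/PBMC co-culture. Analysis: up- or down-signal fitted against DMSO.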

Read-out in assay [12]: Tumor necrosis factor (Homo sapiens) (UniProt P01375)
The assay can be described thus: BSK_LPS_TNFa: BioMAP Diversity Plus: LPS Assay for Tumour Necrosis Factor alpha (TNFa) Biomarker Activity (AID 2283085). The settings on record: primary human HUVEC with PBMC; actives raise or lower the signal. In short, it runs like this:
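Human umbilical vein endothelial cells co-cultured with PBMC were exposed to test chemical and TNFa measured by ELISA 24 h after dosing. Bidirectional curve fitting was done relative to DMSO as negative control and baseline.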

Read-out in assay [13]: Vascular cell adhesion molecule 1 (VCAM1), VCAM1 (gene 7412)
Briefly: BSK_LPS_VCAM1: BioMAP Diversity Plus: LPS Assay for Vascular cell adhesion molecule 1 (VCAM1) Biomarker Activity (AID 2283086). To be noted: primary human HUVEC with PBMC; actives raise or lower the signal. In short, it runs like this:
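Human umbilical vein endothelial cells co-cultured with peripheral blood mononuclear cells under LPS stimulation were exposed to test chemical for 24 h. VCAM-1 levels were then measured by ELISA, with bidirectional curve fitting relative to DMSO as negative control and baseline.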

Read-out in the next assay: CD38, CD38 (gene 952)
The assay can be described thus: BSK_SAg_CD38: BioMAP Diversity Plus: SAg Assay for CD38 Biomarker Activity (AID 2283087). The settings on record: primary human HUVEC with PBMC; actives raise or lower the signal. In short, it runs like this: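 Fluorescence ELISA of cell-surface CD38 served as the read-out, with either increase or decrease fitted against DMSO controls. Cells were a human umbilical vein endothelium plus PBMC co-culture under SEB/TSST-1 stimulation, measured 24 h after dosing.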

Read-out in assay [14]: CD40, CD40 (gene 958)
The assay can be described thus: BSK_SAg_CD40: BioMAP Diversity Plus: SAg Assay for CD40 Biomarker Activity (AID 2283088). To be noted: primary human HUVEC with PBMC; actives raise or lower the signal. Summed up:
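Endpoint derived by fitting increases or decreases versus DMSO controls. CD40 is detected by fluorescence ELISA in a human vascular co-culture of endothelium and PBMC at 24 h.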

Read-out in a further assay: CD69, CD69 (gene 969)
Briefly: BSK_SAg_CD69: BioMAP Diversity Plus: SAg Assay for CD69 Biomarker Activity (AID 2283089). To be noted: primary human HUVEC with PBMC; actives raise or lower the signal. Summed up: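 Endothelial/PBMC co-culture; chemical added; 24 h incubation; CD69 ELISA with fluorescence detection; bidirectional fit vs DMSO.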

Read-out in assay [15]: Monocyte Chemoattractant Protein-1 (MCP1), CCL2 (gene 6347)
The assay can be described thus: BSK_SAg_MCP1: BioMAP Diversity Plus: SAg Assay for Monocyte Chemoattractant Protein-1 (MCP1) Biomarker Activity (AID 2283090). To be noted: primary human HUVEC with PBMC; actives raise or lower the signal. In short, it runs like this:
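MCP-1 levels in the endothelial–PBMC SAg co-culture were quantified by ELISA at 24 h post-dosing; both increases and decreases versus DMSO scored. Cytotoxicity monitored by SRB total protein in parallel cultures.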

Read-out in assay [16]: E-selectin (Homo sapiens) (UniProt P16581)
Briefly: BSK_SAg_Eselectin: BioMAP Diversity Plus: SAg Assay for Eselectin Biomarker Activity (AID 2283091). To be noted: primary human HUVEC with PBMC; actives raise or lower the signal. In short, it runs like this:
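Endpoint values derive from bidirectional fitting relative to DMSO, using ELISA-measured E-selectin in a human vascular co-culture (umbilical vein endothelium plus PBMC) sampled 24 h after dosing.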

Read-out in assay [17]: Monocyte Chemoattractant Protein-1 (MCP1), CCL2 (gene 6347)
The assay can be described thus: BSK_LPS_MCP1: BioMAP Diversity Plus: LPS Assay for Monocyte Chemoattractant Protein-1 (MCP1) Biomarker Activity (AID 2283081). The settings on record: primary human HUVEC with PBMC; actives raise or lower the signal. In short, it runs like this: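 Values derive from bidirectional fitting against DMSO of ELISA-measured MCP-1 in a human primary endothelial and mononuclear cell co-culture, 24 h after chemical addition under LPS activation.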

Read-out in assay [18]: Macrophage colony-stimulating factor (MCSF), CSF1 (gene 1435)
Briefly: BSK_LPS_MCSF: BioMAP Diversity Plus: LPS Assay for Macrophage colony-stimulating factor (MCSF) Biomarker Activity (AID 2283083). To be noted: primary human HUVEC with PBMC; actives raise or lower the signal. In short, it runs like this: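 Bidirectional fit versus DMSO of ELISA-measured M-CSF in co-cultured human umbilical vein endothelial cells and PBMC, sampled 24 h after dosing.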

Chain of E-selectin (Homo sapiens) (P16581 whole entry, looked up): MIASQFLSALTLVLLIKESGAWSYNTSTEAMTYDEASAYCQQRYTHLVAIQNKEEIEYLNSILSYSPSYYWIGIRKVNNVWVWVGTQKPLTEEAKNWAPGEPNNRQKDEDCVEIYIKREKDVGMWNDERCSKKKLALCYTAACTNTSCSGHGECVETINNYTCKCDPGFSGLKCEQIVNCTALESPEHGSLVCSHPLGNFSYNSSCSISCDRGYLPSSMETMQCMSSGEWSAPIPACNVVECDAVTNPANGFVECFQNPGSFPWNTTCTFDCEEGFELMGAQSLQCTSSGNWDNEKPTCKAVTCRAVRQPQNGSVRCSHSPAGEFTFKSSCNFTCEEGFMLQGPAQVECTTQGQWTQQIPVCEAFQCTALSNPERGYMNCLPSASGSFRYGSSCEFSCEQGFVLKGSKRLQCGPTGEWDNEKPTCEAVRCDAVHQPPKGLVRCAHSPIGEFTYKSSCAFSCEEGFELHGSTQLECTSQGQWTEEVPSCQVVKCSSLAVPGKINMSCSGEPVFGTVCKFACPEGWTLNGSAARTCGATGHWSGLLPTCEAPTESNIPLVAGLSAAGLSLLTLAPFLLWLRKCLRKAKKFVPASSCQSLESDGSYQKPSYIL
Chain of Tumor necrosis factor (Homo sapiens) (P01375 whole entry, looked up): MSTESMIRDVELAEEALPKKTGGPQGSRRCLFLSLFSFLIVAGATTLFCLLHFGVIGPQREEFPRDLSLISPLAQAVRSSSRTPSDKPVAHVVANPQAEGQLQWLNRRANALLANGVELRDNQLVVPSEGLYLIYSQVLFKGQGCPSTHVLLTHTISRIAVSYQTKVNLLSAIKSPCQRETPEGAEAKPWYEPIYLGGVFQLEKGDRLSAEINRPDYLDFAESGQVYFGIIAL

Consider `OC[C@@H](O)[C@@H](O)[C@H](O)[C@H](O)CO`, for which the outcome in [1] was “inactive”; in assay [2] it was “inactive”; in assay [3], “inactive”; in assay [4], “inactive”; with CD40, CD40 (gene 958) [5], “inactive”; in assay [6], “inactive”. Also, the outcome in assay [7], in [8], in assay [9], in assay [10], in [11] and in assay [12] was inactive. Moreover, the outcome in assay [13] is “inactive”; with CD38, CD38 (gene 952) it was “inactive”; in the assay with CD40, CD40 (gene 958) [14] it was “inactive”; with CD69, CD69 (gene 969), “inactive”; in [15], “inactive”; in [16], “inactive”.
With `C=CCc1ccc(O)c(OC)c1`, the outcome was “inactive” in assay [1]; “inactive” in [2]; “inactive” in assay [3]; “inactive” with CD40, CD40 (gene 958) [5]; “inactive” in [6]; “inactive” in assay [7]. The result in assay [8], in [9], in [17], in [18], in assay [11] and in [12] was inactive. Moreover, the outcome was “inactive” in assay [13]; “inactive” with CD38, CD38 (gene 952); “inactive” in the assay with CD40, CD40 (gene 958) [14]; “inactive” with CD69, CD69 (gene 969); “inactive” in [15]. The AC50 in assay [10] is 542 nM (active); in [16], 4260 nM (active).
On to `Cc1ccc(Cl)cc1`, for which the outcome in assay [1] is “inactive”; in assay [2], “inactive”; in assay [3] it was “inactive”; in the assay with CD40, CD40 (gene 958) [5], “inactive”; in assay [6], “inactive”; in [7], “inactive”. Further, the outcome in assay [8], in [9], in assay [17], in [10], in assay [18] and in [11] was inactive. Also, the outcome was “inactive” in assay [13]; “inactive” with CD38, CD38 (gene 952); “inactive” with CD40, CD40 (gene 958) [14]; “inactive” with CD69, CD69 (gene 969); “inactive” in assay [15]; “inactive” in [16].
